# Bioassay records as filed in PubChem BioAssay.
# Compounds with a hit are over-represented: about 1.9% of the library has one in this group of screens.
# PABP polyA inh = PABP poly(A) RNA binding inhibitors, primary screen, biochemical, fluorescence polarization, uHTS | Polyadenylate-binding protein 1 (Homo sapiens), P11940 | AID 2014, 2009 | 290,000 tested, 1% active | calls only at 35 µM;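 also: calls also rest on retests at 20 µM and on dose response follow-up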
# eIF4E 4G PPI = eIF4E–eIF4G protein interaction inhibitors, primary screen, biochemical, uHTS, TR-FRET, eIF4GI fragment | Eukaryotic translation initiation factor 4E (Mus musculus) + Eukaryotic translation … | TR-FRET eIF4E-eIF4GI(517-606) binding, 2 h | inhibition, % at 21.7 µM | 220,000 tested, 0.37% active | AID 782, 2007;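 active = inhibition above about 30%, limit read from the data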
# eIF4H FP inh = human eIF4H binding inhibitors, primary screen, translation initiation inhibitor project, biochemical, uHTS, fluorescence polarization; Eukaryotic translation initiation factor 4H (Homo sapiens), Q15056; eIF4H fluorescence polarization binding assay; inhibition, % at 35 µM; 290,000 tested, 0.94% active;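 also: calls also rest on retests at 20 µM and on dose response follow-up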
# MLLE-PAM2 inh = inhibitors of PABP1 MLLE–PAM2 peptide binding, primary screen, biochemical, fluorescence polarization, FITC-PAM2, GST-MLLE | 360,000 tested, 0.36% active | AID 588489, 2011 | inhibition, % at 20 µM; in the data active = inhibition above about 35%, passing the limit was not always enough
# 14-3-3 Bad PPI = inhibitors of 14-3-3 zeta/Bad binding, primary screen, biochemical, TR-FRET, bovine 14-3-3 zeta; inhibition, % at 21.7 µM; 14-3-3 protein zeta/delta (Bos taurus), P63103; 220,000 tested, 0.71% active; TR-FRET 14-3-3zeta/Dy647-pBad peptide displacement, 1 h;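 active = inhibition above about 70%, limit read from the data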
# Hits are given with their value; n = inactive; x = no result shown; + = active, no number; [ ] = dose if it differs, or a comment. Unless noted, no rule for the calls is given here.
SMILES,PABP polyA inh,eIF4E 4G PPI,eIF4H FP inh,MLLE-PAM2 inh,14-3-3 Bad PPI
O=C(Nc1ccccc1N1CCOCC1)c1cc2ccccc2o1,n,x,n,n,x
CC1CCN(C(=O)CSc2nnc(-c3ccccc3F)o2)CC1,n,x,n,n,x
CCOc1ccccc1OCCCCCc1c(C)n[nH]c1C,n,47,n,n,n
O=C(c1ccc(Cl)cc1)n1c(NCc2ccccc2)n[nH]c1=S,n,n,n,n,82
C=CCN(c1ccccc1)S(=O)(=O)c1cccc(C(=O)O)c1,n,n,n,n,70
COc1ccc(OC)c2c1C(=O)C(Cl)=C(Cl)C2=O,n,n,n,57.6,n
Cn1c(N/N=C2\CCCc3ccccc32)nc2c1c(=O)n(Cc1ccc(F)cc1)c(=O)n2C,n,n,n,n,96
COCCn1nnnc1C(c1ccccc1OC)N1CCN(c2ccccc2F)CC1 (centres undefined),n,n,n,n,74
O=C1CC(c2ccccc2)CC(=O)C1Sc1ccc(Cl)cc1 (centres undefined),n,n,n,42,n
O=C(/C=C/c1ccco1)c1cccnc1,+,x,56,n,x
O=C(C=Cc1ccco1)c1cc(Cl)ccc1O,x,x,x,n,x
Cc1ccc(S(=O)(=O)NCC(=O)N(CC(=O)NCC2CCCO2)C2CCCC2)cc1 (centres undefined),n,91[fluorescence artefact?],n,n,n
CO[C@@]1(NC(=O)Cc2cccs2)C(=O)N2C(C(=O)O)=C(COC(N)=O)CS[C@@H]21,n,n,n,n,73.4
CNc1ccc(Br)cc(C(=O)/C=C/c2cccc(Cl)c2Cl)c1=O,+,n,n,n,n
Cc1cc(C(=O)COC(=O)c2ccc(Br)o2)c(C)n1Cc1ccco1,n,n,n,x,n
COc1ccc(C(=O)Nc2ccc3oc(-c4cccc(Cl)c4)cc(=O)c3c2O)cc1,n,n,n,n,n
O=C(COc1ccc(Cl)cc1Cl)Nn1c(=S)[nH]c2ncccc2c1=O,n,n,n,46,n
COc1ccc(NS(=O)(=O)c2cccc(C(=O)NCC(c3cccs3)N3CCOCC3)c2)cc1 (centres undefined),x,x,x,n,x
CCN(CC)S(=O)(=O)c1ccc(O)c(NC(=O)c2cc(-c3cc(OC)c(OC)c(OC)c3)nc3ccccc23)c1,n,x,n,n,x
COc1ccc(O)c(/C=C(\C#N)C(=O)Nc2cccnc2)c1,n,37.1,n,n,n
Cc1ccccc1Nc1nnc(SCC(=O)NC(=O)NCc2ccco2)s1,n,n,59.1,n,n
CC(C)C(c1nnnn1Cc1ccccc1)N(CCCO)Cc1cc2cc3c(cc2[nH]c1=O)OCO3 (centres undefined),+,n,111,n,n
CC(C)c1ccc(NC(=S)N(C)CCc2ccccn2)cc1,n,n,n,n,n
